Source: PubChem (several laboratories)
Hits are enriched below; roughly 1.7% of the tested compounds scored in any of these assays.
ABCB6 inh 2 – ABCB6 transporter inhibitors, primary screen, K562-ABCB6 cells, flow cytometry, MLPCN library; ATP-binding cassette sub-family B member 6 (Homo sapiens), Q9NP58; K562-ABCB6 porphyrin accumulation, 1 h; hits give low values; fluorescence ratio to DMSO, % at 10 µM; actives 0.19% (n = 360,000);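 active = fluorescence ratio to DMSO below 75%, the collection mean minus 3 SD; inconclusive = too few cells collected in the well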;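 note: signal is porphyrin accumulated inside mitochondria; 100% equals median channel fluorescence of DMSO control wells; lower ratio means ABCB6 inhibition with less porphyrin fluorescence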
TLR9-MyD88 inh – inhibitors of TLR9-MyD88 association in cells, primary screen, cell-based, CHO, BLA complementation, fluorescence. AID 504734, 2011. Toll-like receptor 9 (Homo sapiens) + Myeloid differentiation primary response protein …. CCF4 FRET ratio. inhibition, % at 4.98 µM. actives 0.21% (n = 340,000);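 active = inhibition above the mean over all tested compounds plus 3 SD, cut at about 21% in these data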;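 note: 0% = DMSO only wells and 100% = clavulanate BLA inhibitor control wells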
NOD2 RIPK2 PPI – NOD2-RIPK2 binding disruptors in cells, primary screen, fluorescence, CHO cells, BLA complementation. Receptor-interacting serine/threonine-protein kinase 2 (Homo sapiens), O43353. CCF4 ratio. inhibition, % at 4.98 µM. actives 0.38% (n = 360,000); in the data active = inhibition above about 21%;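 note: 0% = vehicle only and 100% = reference blocker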
TLR4 MyD88 comp – inhibitors of TLR4-MyD88 association in cells, primary screen, cell-based, HeLa CL3-4, BLA complementation, FRET ratio | Toll-like receptor 4 (Homo sapiens) + Myeloid differentiation primary response protein … | HeLa CL3-4 TLR4/MyD88 BLA complementation | inhibition, % at 8.4 µM | actives 0.18% (n = 200,000); in the data active = inhibition above about 25%;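 note: 0% = vehicle and 100% = reference inhibitor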
Target sequence (O00206 whole entry, looked up): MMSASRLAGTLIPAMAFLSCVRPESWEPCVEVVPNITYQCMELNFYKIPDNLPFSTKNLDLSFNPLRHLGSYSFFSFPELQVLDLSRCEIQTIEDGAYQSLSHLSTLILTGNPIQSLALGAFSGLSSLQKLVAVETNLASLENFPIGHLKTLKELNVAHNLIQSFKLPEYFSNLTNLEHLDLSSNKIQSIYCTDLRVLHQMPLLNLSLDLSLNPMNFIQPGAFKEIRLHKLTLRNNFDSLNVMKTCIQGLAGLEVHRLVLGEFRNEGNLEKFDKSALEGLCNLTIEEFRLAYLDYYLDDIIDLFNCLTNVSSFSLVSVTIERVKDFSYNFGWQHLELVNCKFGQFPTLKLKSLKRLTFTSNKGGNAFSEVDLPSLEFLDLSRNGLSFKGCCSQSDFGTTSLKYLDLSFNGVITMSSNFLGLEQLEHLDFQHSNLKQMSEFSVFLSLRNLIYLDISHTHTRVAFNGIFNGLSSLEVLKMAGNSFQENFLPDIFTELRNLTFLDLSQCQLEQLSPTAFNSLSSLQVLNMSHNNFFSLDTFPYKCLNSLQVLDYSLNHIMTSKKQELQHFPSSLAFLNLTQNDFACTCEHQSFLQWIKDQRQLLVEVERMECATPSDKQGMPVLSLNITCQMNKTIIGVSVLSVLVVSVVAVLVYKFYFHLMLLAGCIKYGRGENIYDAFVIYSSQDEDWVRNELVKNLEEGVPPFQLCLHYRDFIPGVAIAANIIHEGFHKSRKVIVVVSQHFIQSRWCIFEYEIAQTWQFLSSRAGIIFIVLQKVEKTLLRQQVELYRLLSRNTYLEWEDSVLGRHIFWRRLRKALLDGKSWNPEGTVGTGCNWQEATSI
Target sequence (Q99836 whole entry, looked up): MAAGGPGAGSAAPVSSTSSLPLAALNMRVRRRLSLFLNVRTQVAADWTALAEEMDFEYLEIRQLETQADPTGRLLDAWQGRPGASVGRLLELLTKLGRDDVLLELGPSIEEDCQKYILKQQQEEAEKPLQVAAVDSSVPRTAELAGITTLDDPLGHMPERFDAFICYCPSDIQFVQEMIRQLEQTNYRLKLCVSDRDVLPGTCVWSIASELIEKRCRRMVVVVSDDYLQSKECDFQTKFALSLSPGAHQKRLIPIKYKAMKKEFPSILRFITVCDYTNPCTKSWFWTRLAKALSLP
Myeloid diff MLP – induction of myeloid progenitor differentiation, primary screen, cell-based, flow cytometry, MLPCN library. actives 1% (n = 360,000). ER-HoxA9 myeloid progenitors, lysozyme-GFP differentiation. calls only at 10 µM;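 active = normalized GFP-positive differentiation at or above the plate's own cutoff, the solvent-only control mean plus 3 SD; inconclusive = no clear call, values can overlap the other calls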;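 note: cells exposed to compound for four days before flow analysis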
* marks the source's active call; other numbers are inactive results; i = inactive; u = inconclusive; x = not tested or not shown; + = active, no number.

SMILES	ABCB6 inh 2	TLR9-MyD88 inh	NOD2 RIPK2 PPI	TLR4 MyD88 comp	Myeloid diff MLP
COc1cccc(/C=C2\SC(=S)N(c3cccnc3)C2=O)c1OC	95	3	0	8	i
CS(=O)(=O)c1ccc(C(=O)NNC(=O)c2ccccc2-n2cccc2)cc1	99	-3	6	x	i
O=C(O)c1ccc(/C=C2/SC(=S)N(Cc3ccccc3)C2=O)cc1	129	-5	3	x	+
O=C(Nc1ccccn1)C1CCCN(c2ncnc3c2nc2n3CCCCC2)C1 (centres undefined)	100	-13	-11	x	i
CCCC(=O)N1CCN(c2ccc(NC(=O)c3ccc([N+](=O)[O-])o3)cc2Cl)CC1	102	3	27*	-3	x
O=C(NCC(c1ccco1)N1CCCCC1)c1ccc([N+](=O)[O-])s1 (centres undefined)	95	x	9	x	+
CC[C@@H]1C(c2ccccc2)=NN(c2ccccc2)[C@H]1C(=O)N1CCOC1=O	108	3	12	x	+
COc1ccc(C(=O)Nc2cc(OC)c(NC(=O)Nc3ccccc3)cc2OC)cc1	89	7	-14	x	i
COc1ccc(-c2cc(NC(=O)c3cncn3-c3ccccc3)ccc2OC)cc1	102	5	-4	x	+
COc1cccc(CC(=O)Nc2ccc(S(=O)(=O)Nc3nccs3)cc2)c1	90	7	-3	x	i
CC1NC(=O)c2cccnc2-n2c1nc1cc(F)c(F)cc1c2=O (centres undefined)	102	2	2	x	i
O=C(Nc1ccc([N+](=O)[O-])cc1)c1cc(Cl)sc1Cl	93	-10	-9	x	+
COC(=O)CSc1nn(-c2ccc(F)cc2)c(=S)s1	96	3	-3	7	i
O=C1/C(=C\c2ccccc2)SC(=S)N1CCC(=O)N1CCCCC1CCO (centres undefined)	98	-7	2	x	u
O=C1NC(=S)NC(=O)C1=Cc1ccccc1C(=O)O	99	-16	-14	x	i
Cc1cc(C)c(S(=O)(=O)N2CCN(C(=O)N3CCCCC3)CC2)c(C)c1	97	-3	-3	x	+
Cc1ccc2oc(C(=O)NCC(c3ccco3)N3CCCC3)c(C)c2c1 (centres undefined)	92	-5	-13	x	+
O=c1/c(=C\c2ccc(O)cc2)sc2n1C(c1ccccc1)C(c1ccccc1)=NN=2 (centres undefined)	148	5	2	4	+
CCOC(=O)CC1C(=O)NCCN1c1nc2ccc(C)cn2c(=O)c1/C=C1\SC(=S)N(CC(C)C)C1=O (centres undefined)	870	2	8	x	+
CCCCCC(=O)N1C[C@@H](O)[C@H](n2cc(COC(=O)c3ccccc3)nn2)C[C@@H]1c1ccc(Cl)cc1	100	-6	4	x	i
CN(C)C(=O)CSc1nc2ccc(C(=O)c3ccccc3)cc2[nH]1	96	-11	-6	x	i
CC(C)(C)C(=O)/C=C(\N)c1ccccn1	101	0	1	-5	+
O=C(CSc1ccc(-c2ccco2)nn1)c1ccc(F)cc1	98	-12	1	5	i
Cc1ccccc1CSCC1Nc2ccc(C(=O)NCCc3ccccc3)cc2NC1=O (centres undefined)	110	-8	5	x	+
Cc1cc(/C=C2\SC(=S)NC2=O)cc(C)c1O	109	9	4	x	i
SMILES	ABCB6 inh 2	TLR9-MyD88 inh	NOD2 RIPK2 PPI	TLR4 MyD88 comp	Myeloid diff MLP
CCc1ccc(C(=O)C(C)OC(=O)Cn2[nH]c(=O)c3ccccc3c2=O)cc1 (centres undefined)	97	-18	-10	x	i
COc1cccc(CNC(=O)CCCn2ncn3c(cc4occc43)c2=O)c1	98	5	-8	x	+
NC(=O)C1CCN(c2nc(-c3ccccc3C(F)(F)F)cs2)CC1	99	-9	11	x	i
Cc1ccc(C)c(C(O)c2ncc(-c3ccc4ccccc4c3)[nH]2)c1 (centres undefined)	100	x	-9	x	i
O=Cc1ccc(C(=O)OCC(=O)NC(=O)Nc2ccccc2F)cc1	98	7	-7	x	i
COc1nc(-c2ccccc2)cc(-c2ccc3c(c2)OCO3)c1C#N	98	5	-9	x	+
C#CCOCCOCCOCCNc1nc(N2CCN(C(=O)[C@H]([C@@H](C)O)n3cc(CCCCN)nn3)CC2)nc(N2CCN(C(=O)[C@H](CCCCN)n3cc(CCCC)nn3)CC2)n1	99	1	1	x	+
COc1ccc2oc(=Nc3cc(F)ccc3F)c(C(N)=O)cc2c1	84	0	-2	3	+
COc1ccc(Cn2c(=O)c3[nH]cnc3n(-c3ccc(C)cc3)c2=O)cc1	103	-13	-3	x	i
CCCCOc1ccc(-c2cc(C(F)(F)F)c(C#N)c(SCC(=O)O)n2)cc1	123	-14	1	-3	+
COc1ccc(OC)c(N/C(=N/C(=S)Nc2ccccc2)Nc2nc(C)cc(C)n2)c1	101	x	-14	x	+
NC(c1csc(NC(=O)Nc2cccc(Cl)c2)n1)c1ccccc1Cl (centres undefined)	98	x	-9	x	i
Cc1ccc(O)c(NC(=O)c2cccc(S(=O)(=O)N3CCCCC3)c2)c1	103	0	-18	12	+
CCOCCn1ccc2c(OCC(=O)Nc3ccc(OC)cc3OC)cccc2c1=O	93	-14	1	x	+
Cc1cc(O)ccc1C1(c2ccc(O)cc2C)OC(=O)c2ccccc21	110	15	2	18	i
O=C(c1ccc(Cl)c(Cl)c1)N1CCC(=O)N(C(COCc2cccc(Cl)c2)Cc2ccccc2)CC1 (centres undefined)	96	-8	-16	-19	+
CNc1ccccc1C(C)(C)c1cc(-c2cccc(OC)c2)no1	i	x	-5	9	+
O=[N+]([O-])c1cc(/C=N/OCc2c(Cl)cccc2Cl)ccc1N1CCOCC1	54*	-2	-15	-10	i
O=C(NC1CCCC(C(F)(F)F)C1)c1ccc([N+](=O)[O-])o1 (centres undefined)	101	-3	-4	x	+
COc1ccccc1/C=C1/C(=O)N(c2ccccc2)N=C1C	74*	-6	-11	x	i
CN(C)S(=O)(=O)c1ccc(NC(=O)C2CC3C=CC2C3)cc1 (centres undefined)	102	-3	-2	-6	i
CCc1nc2c(OCCC3CCCCC3)cccn2c1N(C=O)Cc1ccccc1	96	x	3	x	i
CC1CCN(c2ccc3c(c2)S(=O)(=O)c2cccc(C(=O)NC[C@@H]4CCCO4)c2C3=O)CC1	107	-1	14	x	i
